Experiment [1] can be described thus: qHTS assay to identify small molecule antagonists of the estrogen receptor alpha (ER-alpha) signaling pathway using the BG1 cell line in the presence of 0.1 nM 17-beta-estradiol - cell viability counter screen (AID 1259241). Note: nearly all actives have a fitted effect of over 40% in size. The method in brief: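 Viability in VM7Luc4E2 cells after 22 hr compound exposure under 0.1 nM 17beta-estradiol stimulation, by CellTiter-Fluor.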
(In general: Quantitative high-throughput screening tests each substance at several concentrations.)

Experiment [2] in a line: qHTS assay to identify small molecule antagonists of the androgen receptor (AR) signaling pathway using the MDA cell line in the presence of 0.5 nM R1881 - cell viability counter screen (AID 1259242). Note: nearly all actives have a fitted effect of over 45% in size. The method in brief:
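R1881 at 0.5 nM final stimulated MDA-kb2 cells during 16 hr compound treatment at 37C. Cytotoxicity read: CellTiter-Fluor fluorescence after 30 min.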

Experiment [3] can be described thus: qHTS assay to identify small molecule HDAC inhibitors (AID 1259364).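 Note: wild-type HCT-116 cells with endogenous class I/II HDAC activity; top concentration of the series differs between compounds; nearly all actives have a fitted effect of over 45% in size.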 Put shortly: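 Relative class I and II HDAC activity is taken from the luminogenic signal in HCT-116 cells, with compound exposure 2 hr and reagent development 30 min at room temperature.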
A short description of experiment [4]: qHTS assay to identify small molecule HDAC inhibitors - cell viability counter screen (AID 1259365). Note: series mostly up to about 92 µM; nearly all actives have a fitted effect of over 50% in size. The method in brief:
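Cytotoxicity was gauged in wild-type HCT-116 cells after a brief 2hr treatment with DMSO-dissolved compounds at 37C and 5% CO2, using CellTiter-Glo luminescence developed for 30min at room temperature.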

Experiment [5] can be described thus: qHTS assay to identify small molecule agonists of the sonic hedgehog signaling (Shh) pathway - cell viability counter screen (AID 1259366). Note: nearly all actives have a fitted effect of over 50% in size. Note: potency is the fitted concentration of half-maximal effect. The method in brief:
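Stable Gli1-Luc NIH/3T3 clone, 2,000 cells/well. Compound exposure 24hr at 37C. Read-out: CellTiter-Fluor fluorescence.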

Experiment [6] can be described thus: qHTS assay to identify small molecule antagonists of the sonic hedgehog signaling (Shh) pathway - cell viability counter screen (AID 1259367). Note: nearly all actives have a fitted effect of over 55% in size. Note: potency is the fitted concentration of half-maximal effect. Put shortly: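 Using CellTiter-Fluor, viability of Gli1-Luc reporter 3T3 cells is read by fluorescence in the wells used for the Shh luciferase assay. Treatment lasts 23 hr with conditioned medium, then reagent 1 hr at 37C.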

The nature of experiment [7]: qHTS assay to identify small molecule agonists of the sonic hedgehog signaling (Shh) pathway (AID 1259368; calls by dose curve;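 note: NIH/3T3-derived 3T3Gli1-Luc cells carrying a stable Gli1-driven firefly luciferase reporter; series mostly up to about 92 µM; nearly all actives have a fitted effect of over 15% in size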). The method in brief: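 Mouse fibroblast (NIH/3T3) reporter cells with stably integrated Gli1-Luc were treated 24 hr with compound; firefly luciferase luminescence served as the read-out.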
A short description of experiment [8]: qHTS assay to identify small molecule antagonists of the sonic hedgehog signaling (Shh) pathway (AID 1259369; calls by dose curve; note: nearly all actives have a fitted effect of over 45% in size; note: potency is the fitted concentration of half-maximal effect). The method in brief: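 Conditioned medium drives Shh signalling in 3T3Gli1-Luc cells; compounds in DMSO co-applied, 24hr at 37 C, then luciferase luminescence.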
Experiment [9] can be described thus: qHTS assay to identify small molecule agonists of the androgen receptor (AR) signaling pathway in the presence of an antagonist - cell viability counter screen (AID 1259379).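 Note: MDA-kb2 human breast cancer cells carrying an MMTV luciferase reporter; series mostly up to about 92 µM; nearly all actives have a fitted effect of over 25% in size.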 Put shortly:
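A CellTiter-Fluor read-out measured viability of MDA-kb2 reporter cells (MMTV promoter with AR and GR response elements). Treatment: nilutamide 3.0uM final with compounds at 15 concentrations, 16 hr, 37C, 0% CO2.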

Experiment [10] in a line: qHTS assay to identify small molecule agonists of the estrogen receptor beta (ER-beta) signaling pathway - cell viability counter screen (AID 1259380). Note: nearly all actives have a fitted effect of over 30% in size. Note: potency is the fitted concentration of half-maximal effect. Put shortly: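 Cells used were ER-beta-UAS-bla HEK293T in medium with 2% charcoal-stripped FBS. They were treated for 16 hr at 37C. Viability came from CellTiter-Glo luminescence.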
A short description of experiment [11]: qHTS assay to identify small molecule antagonists of the estrogen receptor beta (ER-beta) signaling pathway - cell viability counter screen (AID 1259382). For activity change, negative = cytotoxicity: series mostly up to about 92 µM. Note: nearly all actives have a fitted effect of over 55% in size. Note: potency is the fitted concentration of half-maximal effect. Put shortly:
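Agonist-stimulated (1nM E2) ER-beta-UAS-bla HEK293T cells are incubated with library compounds for 16 hr at 37C. Cell viability is then assessed in the reporter-assay wells by adding CellTiter-Glo and reading luminescence after 30 min.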

Experiment [12] in a line: qHTS assay to identify small molecule agonists or antagonists of the thyroid stimulating hormone receptor (TSHR) signaling pathway - wild type cell line counter screen (AID 1259384; calls by dose curve). The method in brief:
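Counter screen in untransfected Hek293: compounds (15-point titration, triplicate) plus phosphodiesterase inhibitor Ro20-1724 added after 18 h plating; 30 min RT. Intracellular cAMP via competitive d2/cryptate immunoassay, 1 h incubation.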

The target in experiment [13] is Thyrotropin receptor (Homo sapiens) (UniProt P16473). Description: qHTS assay to identify small molecule antagonists of the thyroid stimulating hormone receptor (TSHR) signaling pathway (AID 1259385; calls by dose curve; note: nearly all actives have a fitted effect of over 20% in size). Put shortly: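 Antagonist mode: compound-treated TSHR-expressing HEK293 cells were stimulated with 1.5 ng/mL TSH (final) in presence of Ro20-1724 for 30 min at RT. HTRF cAMP detection after 1 h; each compound tested at 15 concentrations, triplicate.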

A short description of experiment [14]: qHTS assay to identify small molecule phospholipidosis (PLD) inducers (AID 1259344; active = well fitted curve in the direction sought with a large enough effect; an effect the other way counts as inactive or inconclusive). Put shortly:
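Fluorescent phospholipid staining (LipidTOX Red) measured by automated microscopy in fixed HepG2 cells after 24 h treatment; nuclei counterstained with Hoechst 33342; amiodarone as reference inducer.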

The target of experiment [15] is Estrogen receptor beta (Homo sapiens) (UniProt Q92731). Description: qHTS assay to identify small molecule agonists of the estrogen receptor beta (ER-beta) signaling pathway (AID 1259377; active = well fitted activation curve with a large enough effect in the signal ratio in the repeat runs, not every such curve was filed as active; the % refers to the signal ratio). The method in brief:
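Measured by fluorescence intensity from a B/G FRET beta-lactamase substrate (2 h, room temperature) in ER-beta-UAS-bla HEK293T cells treated with DMSO-dissolved compounds for 16 hr at 37C and 5% CO2.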

Experiment [16] shares this target. The experiment in a line: qHTS assay to identify small molecule antagonists of the estrogen receptor beta (ER-beta) signaling pathway (AID 1259378; active = well fitted inhibition curve with a large enough effect in the signal ratio in the repeat runs, not every such curve was filed as active; the % refers to the signal ratio). The method in brief:
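Antagonist mode: compounds added to beta-lactamase reporter HEK293T ER-beta-UAS cells stimulated with E2 (1nM final), 16 hr at 37C. LiveBLAzer B/G FRET substrate, 2 hours room temperature, fluorescence read-out.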

The target in experiment [17] is Estrogen receptor (Homo sapiens) (UniProt P03372). Description: qHTS assay to identify small molecule agonists of the estrogen receptor alpha (ER-alpha) signaling pathway in the presence of an antagonist (AID 1259383; calls by dose curve; note: top concentration of the series differs between compounds; nearly all actives have a fitted effect of over 15% in size). The method in brief: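 Using VM7Luc4E2 cells seeded 24hr before treatment, antagonist ICI-182,780 (10.0nM final) was added, followed by compounds at 15 concentrations. Plates incubated 22hr; ONE-Glo luminescence quantified reporter activity.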

Values without a mark were called inactive. Inconclusive results are not listed. Calls of active or inactive are those of the source. Unless noted, calls come from the whole dose curve; as a rule, active = well fitted curve in the direction sought with a large enough effect in the repeat runs; inconclusive = weak or mixed curves; inactive = no such curve, though single readings can be large; an effect the other way counts as inactive or inconclusive.
% is set by controls: 0 for no effect and ±100 for the full control effect.

Estrogen receptor beta (Homo sapiens), sequence (Q92731 whole entry, looked up): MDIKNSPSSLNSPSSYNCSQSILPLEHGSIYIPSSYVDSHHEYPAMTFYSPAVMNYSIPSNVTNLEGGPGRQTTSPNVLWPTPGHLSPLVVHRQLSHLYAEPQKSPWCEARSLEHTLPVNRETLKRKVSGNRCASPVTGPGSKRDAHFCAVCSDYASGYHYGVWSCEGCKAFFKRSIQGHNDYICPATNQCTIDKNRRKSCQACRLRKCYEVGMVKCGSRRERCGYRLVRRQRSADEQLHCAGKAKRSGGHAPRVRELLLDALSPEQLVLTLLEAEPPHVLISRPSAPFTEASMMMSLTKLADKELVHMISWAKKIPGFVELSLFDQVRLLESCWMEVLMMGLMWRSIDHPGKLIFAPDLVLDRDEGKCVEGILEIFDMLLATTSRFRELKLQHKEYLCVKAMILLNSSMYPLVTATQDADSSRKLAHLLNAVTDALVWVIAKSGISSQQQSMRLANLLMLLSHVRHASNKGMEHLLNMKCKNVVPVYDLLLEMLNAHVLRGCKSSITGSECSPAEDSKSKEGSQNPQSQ
Thyrotropin receptor (Homo sapiens), sequence (P16473 whole entry, looked up): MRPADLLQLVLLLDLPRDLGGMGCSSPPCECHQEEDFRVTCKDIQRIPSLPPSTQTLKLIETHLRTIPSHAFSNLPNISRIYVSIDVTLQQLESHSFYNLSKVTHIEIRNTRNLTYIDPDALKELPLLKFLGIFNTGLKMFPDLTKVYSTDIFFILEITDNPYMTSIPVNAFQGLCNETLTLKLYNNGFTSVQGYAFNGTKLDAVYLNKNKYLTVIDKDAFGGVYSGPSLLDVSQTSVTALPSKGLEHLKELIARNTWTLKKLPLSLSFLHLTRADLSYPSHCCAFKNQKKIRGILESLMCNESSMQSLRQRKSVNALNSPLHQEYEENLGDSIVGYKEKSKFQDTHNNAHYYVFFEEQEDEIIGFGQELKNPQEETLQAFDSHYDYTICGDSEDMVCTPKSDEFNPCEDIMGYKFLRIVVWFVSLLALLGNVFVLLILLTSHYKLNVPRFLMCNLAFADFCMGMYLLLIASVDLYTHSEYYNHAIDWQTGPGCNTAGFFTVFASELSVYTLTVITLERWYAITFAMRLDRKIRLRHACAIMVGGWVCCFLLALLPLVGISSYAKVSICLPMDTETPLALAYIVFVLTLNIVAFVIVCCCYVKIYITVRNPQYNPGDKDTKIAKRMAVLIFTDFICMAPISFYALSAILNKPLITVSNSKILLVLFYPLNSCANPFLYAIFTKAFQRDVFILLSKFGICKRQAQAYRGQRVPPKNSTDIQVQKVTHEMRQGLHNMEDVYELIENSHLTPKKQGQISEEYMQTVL
Estrogen receptor (Homo sapiens), sequence (P03372 whole entry, looked up): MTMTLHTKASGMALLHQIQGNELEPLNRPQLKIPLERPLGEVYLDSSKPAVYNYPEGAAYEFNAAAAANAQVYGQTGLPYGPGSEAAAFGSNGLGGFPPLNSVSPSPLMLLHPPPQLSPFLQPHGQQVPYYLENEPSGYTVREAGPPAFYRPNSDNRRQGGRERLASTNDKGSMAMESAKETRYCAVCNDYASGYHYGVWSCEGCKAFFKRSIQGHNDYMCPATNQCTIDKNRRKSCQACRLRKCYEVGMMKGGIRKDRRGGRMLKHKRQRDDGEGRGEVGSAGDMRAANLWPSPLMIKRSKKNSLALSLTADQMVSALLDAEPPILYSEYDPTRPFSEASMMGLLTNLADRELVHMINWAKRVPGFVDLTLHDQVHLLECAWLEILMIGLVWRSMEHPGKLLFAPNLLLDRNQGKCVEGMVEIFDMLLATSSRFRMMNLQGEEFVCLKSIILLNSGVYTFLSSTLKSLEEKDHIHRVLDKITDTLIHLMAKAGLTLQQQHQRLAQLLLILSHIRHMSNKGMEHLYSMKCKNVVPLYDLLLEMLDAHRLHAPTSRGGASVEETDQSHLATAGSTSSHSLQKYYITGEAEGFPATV

Consider `N#Cc1c(F)cccc1F`, for which the Potency result in experiment [1], in experiment [2], in experiment [3], in [5], in [6] and in experiment [8] was “inactive” throughout. Besides, the Potency entry in [9], in [10], in experiment [11], in [12] and in experiment [13] was “inactive” in each case. In addition, the result in experiment [4] and in experiment [7] was inactive.
Take `Oc1ccc(C(O)CNCCCCCCNCC(O)c2ccc(O)c(O)c2)cc1O` (configuration not stated): the Potency result in experiment [1], in experiment [2], in [14], in experiment [3], in experiment [8] and in [10] was “inactive” in each case. For the same molecule, the Potency entry in experiment [11] and in experiment [13] was “inactive” each time. The outcome in experiment [4] and in experiment [7] was inactive. The figures for the Potency in experiment [5] and in [6] were 8.41 µM (active) and 29.8 µM (active), respectively.
For `CCCCCCCCCCCCCCCCCBr`, the activity change, negative = cytotoxicity in experiment [1] was 5.52% [at 19 µM]; in experiment [4], 0.135% [at 19 µM]; in [9] it was 4.41% [at 19 µM]; in experiment [10] it was -0.948% [at 19 µM]. The viability change, negative = cytotoxic in [2] is -0.565% [at 19 µM]; in experiment [5], -1.63% [at 19 µM]; in experiment [6], -1.98% [at 19 µM]. Besides, the activity change, negative = inhibition in [3] was 6.57% [at 19 µM]; in experiment [8], -0.552% [at 19 µM]. For the same molecule, in experiment [7], the activity change was -0.456% [at 18.9 µM]. Moreover, the activation in [15] is -3.04% [at 19 µM]. Further, the activity, negative = inhibition in experiment [16] was 11.4% [at 19 µM].
For the molecule `Cc1cc(CC(=O)O)c(C)n1-c1ccc(Cl)cc1`, the Potency entry in [1], in experiment [2], in [14], in experiment [5], in experiment [6] and in experiment [15] was “inactive” in each case. Moreover, the Potency entry in experiment [9], in [11], in experiment [12] and in [13] was “inactive” each time. Also, the outcome in experiment [4] and in experiment [7] was inactive. The Potency in experiment [10] was 10.6 µM (active).
With `CC(C)c1ccccc1C(C)C`, the Potency entry in [1], in [2], in experiment [3], in [5], in experiment [6] and in experiment [8] was “inactive” each time. The Potency entry in [16], in experiment [9], in [10], in experiment [11], in [12] and in experiment [13] was “inactive” throughout. In addition, the outcome in experiment [4] and in experiment [7] was inactive.
Regarding `Nc1nc(CC(=O)O)cs1`, the Potency result in experiment [1], in [2], in experiment [3], in experiment [5], in [6] and in experiment [8] was “inactive” in each case. Besides, the Potency entry in experiment [15], in experiment [9], in experiment [12] and in experiment [13] was “inactive” in each case. Moreover, the molecule was called inactive in experiment [4].
With `CN1CCC(=C2c3ccccc3C=Cc3ccccc32)CC1`, the Potency result in experiment [1], in experiment [2], in experiment [14], in [5], in [6] and in [15] was “inactive” throughout. The Potency result in [16], in experiment [9], in [17], in [12] and in experiment [13] was “inactive” throughout. In addition, the molecule was classed as inactive in experiment [4] and in experiment [7]. Also, the Potency is 0.335 µM (active) in [8], 26.6 µM (active) in experiment [10] and 21.1 µM (active) in [11].
For `CN(C(=O)CCCOc1ccc2[nH]c(=O)ccc2c1)C1CCCCC1`, the Potency entry in [1], in experiment [2], in experiment [14], in experiment [5], in experiment [6] and in experiment [15] was “inactive” throughout. Also, the Potency entry in [9], in experiment [10], in experiment [11], in [12] and in experiment [13] was “inactive” throughout. In addition, the molecule was classed as inactive in experiment [4] and in [7].
For `CCCCCC(CO)CCC` (configuration not stated), the Potency entry in [1], in experiment [2], in experiment [3], in experiment [5], in experiment [6] and in experiment [8] was “inactive” each time. In addition, the Potency entry in experiment [15], in experiment [16], in [9], in experiment [11], in experiment [12] and in [13] was “inactive” in each case. In addition, the result in [7] was inactive.

For the origin of these results see PubChem BioAssay (Tox21).
